Only some compounds are listed: those with a hit (about 4.6% of all), similar ones and a draw of the others.
MARV entry inh = inhibitors of Marburg virus binding or cell entry | Marburg virus pseudotyped entry inhibition, cell reporter | Potency, µM (series often up to 37.8 µM), actives largely listed as inhibitors | 1.8% of 300,000 active | AID 540276; calls by dose curve; tested in HEK293 cells
Lassa entry inh = inhibitors of Lassa virus binding or cell entry; 1.2% of 300,000 active; AID 540256; Lassa virus pseudotype entry inhibition, cell reporter; Potency, µM (highest dose often 37.9 µM), hits mostly inhibitors; calls by dose curve; tested in HEK293 cells; also: nearly all actives have a fitted effect of over 50% in size
HCV inhibitor = blocks hepatitis C virus. Huh7.5.1 HCVcc-Cre infection, luciferase reporter, 44 h. Potency, µM (series often up to 41.8 µM), hits mostly inhibitors. 3.4% of 340,000 active. AID 651820; active = well fitted inhibition curve with a large enough effect; inconclusive = small, poorly fitted or top-dose-only effect, or another doubt; inactive = no such curve, though single readings can be large or run the other way
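Luciferase read-out (15 sec integration) after a 15 min room-temperature substrate step quantifies HCVcc-Cre infection. Cells, 1,000 per well, had compound added 4 h post-plating, then virus at ~0.5 moi, and were cultured 44 h.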
Vaccinia mCherry = inhibitors of vaccinia virus infection (mCherry reporter signal). Vaccinia virus mCherry reporter infection, fluorescence. Potency, µM (titrated, usually from 36.5 µM), hits mostly inhibitors. 0.63% of 310,000 active; calls by dose curve; tested in A549 cells; also: nearly all actives have a fitted effect of over 35% in size
VACV Venus inh = inhibitors of vaccinia virus (Venus reporter) | Potency, µM (series often up to 36.5 µM), usual class: inhibitors | Vaccinia virus Venus reporter expression, fluorescence | 0.46% of 330,000 active | AID 720580; calls by dose curve; tested in A549 cells; also: nearly all actives have a fitted effect of over 30% in size
A number is an active result; 0 = inactive; ? = inconclusive; - = no result shown; [ ] = dose if it differs, or a comment.

SMILES	MARV entry inh	Lassa entry inh	HCV inhibitor	Vaccinia mCherry	VACV Venus inh
O=C(N/N=C/c1ccsc1)c1cc2ccccc2o1	-	-	0	-	-
Cc1ccc(CNC(=O)CCCn2nc(C)c3c(C)n(-c4ccccc4)nc3c2=O)cc1	-	0	?	0	0
CC1CCCC(=O)CCC/C=C/c2cc(O)cc(O)c2C(=O)O1 (centres undefined)	-	-	-	0	0
O=C(CSc1nc2ccccc2[nH]1)Nc1nc(-c2cccc(Br)c2)cs1	0	0	0	0	0
COC(=O)c1ccc([C@H]2/C(=C(\O)c3ccc(OC)cc3)C(=O)C(=O)N2c2cc(C)on2)cc1	0	-	-	-	-
CCOc1cc2c(cc1OCC)CN(C(=O)c1cccc(S(=O)(=O)N3CCCC3)c1)CC2	-	-	8.9µM	-	-
COc1ccc(CCNC(=O)C2CC2)cc1OC	0	0	0	0	0
CN(C)C(=O)c1ccc(-c2cc3onc(-c4ccccc4)c3c(=O)n2C)cc1	-	-	3.5µM	0	?
CC(C)N(Cc1ccccc1)c1ncnc2c1nnn2C	-	?	-	0	0
S=C(N/N=C1\CCc2ccccc21)NC1CCCCC1	?	0	8.9µM	-	-
Cn1c(N2CCN(S(=O)(=O)c3ccc(Cl)cc3)CC2)nc2ccccc21	0	0	0	0	0
CCC1CCCCN1S(=O)(=O)c1ccc(NC(=O)c2cccs2)cc1 (centres undefined)	0	5.17µM	?	0	0
COc1ccccc1C1CCN(Cc2ccc3ccccc3c2)CC1	7.08µM	0	0	0	0
NC(=O)CC(NC(=O)Cc1cccc2ccccc12)c1ccc(NC2CC3CCC2C3)c([N+](=O)[O-])c1 (centres undefined)	-	-	11µM	?	0
Cc1ccc2sc(-c3ccc(NC(=O)c4cc(-n5cnnc5)ccc4Cl)cc3)nc2c1	?	?	0.89µM	-	-
CSc1nc(C(=O)NCc2nc(-c3cccc(NC(=O)c4ccccn4)c3)oc2C)cs1	-	-	-	0	0
COc1ccc(CN(C)CC(O)COC(c2ccccc2)c2ccccc2)c(OC)c1OC (centres undefined)	?	?	16µM	?	0
CCCCC[C@H]1CCCCC[C@H](O)C[C@H](O)[C@@H](O)/C=C/C(=O)O1	-	-	-	0	0
COCCN(Cc1ccccc1)C(=S)Nc1ccc(OC(F)F)cc1	?	16µM	0	0	0
COc1ccccc1NS(=O)(=O)c1cc(N)ccc1N1CCCC1	0	0	?	0	0
CCOC(=O)c1c(NC(=O)CSc2nnc(-c3c[nH]c4ccccc34)n2CCOC)sc2c1CCCC2	0	?	11µM	?	?
C[C@@H]1Cc2c(O)c(O)cc(O)c2C(=O)O1	-	-	0	0	0
COc1cc(CNCCc2ccccc2)cc(Cl)c1OCc1ccccc1	?	?	?	10µM	?
Cc1ccccc1S(=O)(=O)Cc1ccc(C(=O)N2CCN(c3cccc(C)c3C)CC2)o1	?	3.5µM	5µM	0	?
O=c1oc2ccccc2c2c1[C@H]1O[C@](c3ccsc3)(Cc3c1ccc1ccccc31)O2	0	-	-	-	-
SMILES	MARV entry inh	Lassa entry inh	HCV inhibitor	Vaccinia mCherry	VACV Venus inh
CCOc1ccc(CCNC(=O)CS(=O)(=O)Cc2nc(-c3ccc(OC)cc3)oc2C)cc1	0	0	0	0	0
CCN(CC)CCCN1C(=O)C(=O)/C(=C(\O)c2ccc(Cl)cc2)[C@@H]1c1ccccn1	0	-	-	-	-
Cc1ccccc1NC1=C/C(=N\S(=O)(=O)c2cccs2)c2ccccc2C1=O	3.66µM	?	3.55µM	-	-
CC(C)(C)OC(=O)N(Cc1ccccc1)Cc1cccc(OCc2cccc(NC(=O)C3CC3)c2)c1	-	-	1.3µM	0	?
Cc1ccc(/C=C/C(=O)Nc2ccccc2C(N)=O)cc1	13µM	?	0	0	0
CN(C)CCCN1c2ccccc2CCc2ccccc21	-	-	-	-	0
O=C(N/N=C1/CCc2ccccc21)C1CC1	0	0	0	0	0
Cc1nn(-c2ccccc2)c(N2CCCC2)c1/C=N/NC(=O)c1cc(-c2ccccn2)nc2ccccc12	?	?	4µM	0	0
CCOC(=O)c1c(NC(=O)C2=C(C)NC(=S)NC2c2ccc(F)cc2F)sc(C)c1C (centres undefined)	?	?	?	0	0
CC1=C(CC/C(C)=N/NC(N)=S)C(C)(C)CCC1	21µM	?	25µM	-	-
CCN(CCNCC(O)COCc1ccc(Cl)cc1)c1cccc(C)c1 (centres undefined)	?	?	15.8µM	?	0
Cc1ccc2[nH]c(C)c(/C=C/c3cc[n+](C)cc3)c2c1	8.9µM	3.2µM	?	?	0

Screening data as filed in PubChem.
